Data published in article PMC11006913.
Substitutions are numbered along the chain they refer to.

Legend:
Assay in all cases: PBM; 200 nM protein, PBS
Details in all cases: dsDNA, one strand shown
SIX6 [1] = target: T1, SIX6 (Homo sapiens, UniProt O95475 114-200, L167I)
T1 sequence: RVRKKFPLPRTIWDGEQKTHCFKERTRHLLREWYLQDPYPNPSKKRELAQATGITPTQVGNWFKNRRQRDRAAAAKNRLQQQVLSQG

SIX6 [2] = target: T2, SIX6 (Homo sapiens, UniProt O95475 114-200, L143V)
T2 sequence: T1 sequence with L30V, I54L

SIX6 [3] = target: T3, SIX6 (Homo sapiens, UniProt O95475 114-200, H141N)
T3 sequence: T1 sequence with H28N, I54L

SIX6 [4] = target: T4, SIX6 (Homo sapiens, UniProt O95475 114-200, T165P)
T4 sequence: T1 sequence with T52P, I54L

SIX6 [5] = target: T5, SIX6 (Homo sapiens, UniProt O95475 114-200, L167M)
T5 sequence: T1 sequence with I54M

SIX6 [6] = target: T6, SIX6 (Homo sapiens, UniProt O95475 114-200, L143M)
T6 sequence: T1 sequence with L30M, I54L

SIX6 [7] = target: T7, SIX6 (Homo sapiens, UniProt O95475 114-200, L143I)
T7 sequence: T1 sequence with L30I, I54L

SIX6 [8] = target: T8, SIX6 (Homo sapiens, UniProt O95475 114-200, T165G)
T8 sequence: T1 sequence with T52G, I54L

SIX6 [9] = target: T9, SIX6 (Homo sapiens, UniProt O95475 114-200, T139Q)
T9 sequence: T1 sequence with T26Q, I54L

SIX6 [10] = target: T10, SIX6 (Homo sapiens, UniProt O95475 114-200, T165A)
T10 sequence: T1 sequence with T52A, I54L

SIX6 [11] = target: T11, SIX6 (Homo sapiens, UniProt O95475 114-200, L167V)
T11 sequence: T1 sequence with I54V

SIX6 [12] = target: T12, SIX6 (Homo sapiens, UniProt O95475 114-200)
T12 sequence: T1 sequence with I54L

SIX6 [13] = target: T13, SIX6 (Homo sapiens, UniProt O95475 114-200, T165I)
T13 sequence: T1 sequence with T52I, I54L

GTGATATA
binding signal (SIX6 [1]): 11.3 upbm affinity estimate (log intensity, higher = more binding, comparable within an allelic series) | binding signal (SIX6 [2]): 10.5 upbm affinity estimate (log intensity, higher = more binding, comparable within an allelic series) | binding signal (SIX6 [3]): 11.3 upbm affinity estimate (log intensity, higher = more binding, comparable within an allelic series) | binding signal (SIX6 [4]): 9.96 upbm affinity estimate (log intensity, higher = more binding, comparable within an allelic series) | binding signal (SIX6 [5]): 11 upbm affinity estimate (log intensity, higher = more binding, comparable within an allelic series) | binding signal (SIX6 [6]): 10.9 upbm affinity estimate (log intensity, higher = more binding, comparable within an allelic series) | binding signal (SIX6 [7]): 10.4 upbm affinity estimate (log intensity, higher = more binding, comparable within an allelic series) | binding signal (SIX6 [8]): 11.3 upbm affinity estimate (log intensity, higher = more binding, comparable within an allelic series) | binding signal (SIX6 [9]): 11.1 upbm affinity estimate (log intensity, higher = more binding, comparable within an allelic series) | binding signal (SIX6 [10]): 11.3 upbm affinity estimate (log intensity, higher = more binding, comparable within an allelic series) | binding signal (SIX6 [11]): 11.1 upbm affinity estimate (log intensity, higher = more binding, comparable within an allelic series) | binding signal (SIX6 [12]): 11.1 upbm affinity estimate (log intensity, higher = more binding, comparable within an allelic series) | binding signal (SIX6 [13]): 11.2 upbm affinity estimate (log intensity, higher = more binding, comparable within an allelic series)

AGTGTATC
binding signal (SIX6 [1]): 11 upbm affinity estimate (log intensity, higher = more binding, comparable within an allelic series) | binding signal (SIX6 [2]): 10.3 upbm affinity estimate (log intensity, higher = more binding, comparable within an allelic series) | binding signal (SIX6 [3]): 11 upbm affinity estimate (log intensity, higher = more binding, comparable within an allelic series) | binding signal (SIX6 [4]): 9.91 upbm affinity estimate (log intensity, higher = more binding, comparable within an allelic series) | binding signal (SIX6 [5]): 10.7 upbm affinity estimate (log intensity, higher = more binding, comparable within an allelic series) | binding signal (SIX6 [6]): 11 upbm affinity estimate (log intensity, higher = more binding, comparable within an allelic series) | binding signal (SIX6 [7]): 10.4 upbm affinity estimate (log intensity, higher = more binding, comparable within an allelic series) | binding signal (SIX6 [8]): 11.1 upbm affinity estimate (log intensity, higher = more binding, comparable within an allelic series) | binding signal (SIX6 [9]): 11.3 upbm affinity estimate (log intensity, higher = more binding, comparable within an allelic series) | binding signal (SIX6 [10]): 11 upbm affinity estimate (log intensity, higher = more binding, comparable within an allelic series) | binding signal (SIX6 [11]): 10.8 upbm affinity estimate (log intensity, higher = more binding, comparable within an allelic series) | binding signal (SIX6 [12]): 11 upbm affinity estimate (log intensity, higher = more binding, comparable within an allelic series) | binding signal (SIX6 [13]): 10.9 upbm affinity estimate (log intensity, higher = more binding, comparable within an allelic series)

GCGCTGCC
binding signal (SIX6 [1]): 8.75 upbm affinity estimate (log intensity, higher = more binding, comparable within an allelic series) | binding signal (SIX6 [2]): 8.74 upbm affinity estimate (log intensity, higher = more binding, comparable within an allelic series) | binding signal (SIX6 [3]): 8.81 upbm affinity estimate (log intensity, higher = more binding, comparable within an allelic series) | binding signal (SIX6 [4]): 8.85 upbm affinity estimate (log intensity, higher = more binding, comparable within an allelic series) | binding signal (SIX6 [5]): 8.8 upbm affinity estimate (log intensity, higher = more binding, comparable within an allelic series) | binding signal (SIX6 [6]): 8.76 upbm affinity estimate (log intensity, higher = more binding, comparable within an allelic series) | binding signal (SIX6 [7]): 8.77 upbm affinity estimate (log intensity, higher = more binding, comparable within an allelic series) | binding signal (SIX6 [8]): 8.82 upbm affinity estimate (log intensity, higher = more binding, comparable within an allelic series) | binding signal (SIX6 [9]): 8.75 upbm affinity estimate (log intensity, higher = more binding, comparable within an allelic series) | binding signal (SIX6 [10]): 8.8 upbm affinity estimate (log intensity, higher = more binding, comparable within an allelic series) | binding signal (SIX6 [11]): 8.69 upbm affinity estimate (log intensity, higher = more binding, comparable within an allelic series) | binding signal (SIX6 [12]): 8.71 upbm affinity estimate (log intensity, higher = more binding, comparable within an allelic series) | binding signal (SIX6 [13]): 8.78 upbm affinity estimate (log intensity, higher = more binding, comparable within an allelic series)

ACTGCCGG
binding signal (SIX6 [1]): 9.01 upbm affinity estimate (log intensity, higher = more binding, comparable within an allelic series) | binding signal (SIX6 [2]): 9.11 upbm affinity estimate (log intensity, higher = more binding, comparable within an allelic series) | binding signal (SIX6 [3]): 9.15 upbm affinity estimate (log intensity, higher = more binding, comparable within an allelic series) | binding signal (SIX6 [4]): 9.02 upbm affinity estimate (log intensity, higher = more binding, comparable within an allelic series) | binding signal (SIX6 [5]): 9.04 upbm affinity estimate (log intensity, higher = more binding, comparable within an allelic series) | binding signal (SIX6 [6]): 9.15 upbm affinity estimate (log intensity, higher = more binding, comparable within an allelic series) | binding signal (SIX6 [7]): 9.19 upbm affinity estimate (log intensity, higher = more binding, comparable within an allelic series) | binding signal (SIX6 [8]): 9.17 upbm affinity estimate (log intensity, higher = more binding, comparable within an allelic series) | binding signal (SIX6 [9]): 9.29 upbm affinity estimate (log intensity, higher = more binding, comparable within an allelic series) | binding signal (SIX6 [10]): 9.08 upbm affinity estimate (log intensity, higher = more binding, comparable within an allelic series) | binding signal (SIX6 [11]): 9.11 upbm affinity estimate (log intensity, higher = more binding, comparable within an allelic series) | binding signal (SIX6 [12]): 9.23 upbm affinity estimate (log intensity, higher = more binding, comparable within an allelic series) | binding signal (SIX6 [13]): 9.16 upbm affinity estimate (log intensity, higher = more binding, comparable within an allelic series)

AGCGGTGG
binding signal (SIX6 [1]): 8.97 upbm affinity estimate (log intensity, higher = more binding, comparable within an allelic series) | binding signal (SIX6 [2]): 8.89 upbm affinity estimate (log intensity, higher = more binding, comparable within an allelic series) | binding signal (SIX6 [3]): 8.96 upbm affinity estimate (log intensity, higher = more binding, comparable within an allelic series) | binding signal (SIX6 [4]): 8.97 upbm affinity estimate (log intensity, higher = more binding, comparable within an allelic series) | binding signal (SIX6 [5]): 8.93 upbm affinity estimate (log intensity, higher = more binding, comparable within an allelic series) | binding signal (SIX6 [6]): 9.05 upbm affinity estimate (log intensity, higher = more binding, comparable within an allelic series) | binding signal (SIX6 [7]): 9 upbm affinity estimate (log intensity, higher = more binding, comparable within an allelic series) | binding signal (SIX6 [8]): 8.94 upbm affinity estimate (log intensity, higher = more binding, comparable within an allelic series) | binding signal (SIX6 [9]): 9.04 upbm affinity estimate (log intensity, higher = more binding, comparable within an allelic series) | binding signal (SIX6 [10]): 8.98 upbm affinity estimate (log intensity, higher = more binding, comparable within an allelic series) | binding signal (SIX6 [11]): 8.84 upbm affinity estimate (log intensity, higher = more binding, comparable within an allelic series) | binding signal (SIX6 [12]): 9.06 upbm affinity estimate (log intensity, higher = more binding, comparable within an allelic series) | binding signal (SIX6 [13]): 8.95 upbm affinity estimate (log intensity, higher = more binding, comparable within an allelic series)

GCTGTCCC
binding signal (SIX6 [1]): 8.84 upbm affinity estimate (log intensity, higher = more binding, comparable within an allelic series) | binding signal (SIX6 [2]): 8.8 upbm affinity estimate (log intensity, higher = more binding, comparable within an allelic series) | binding signal (SIX6 [3]): 8.82 upbm affinity estimate (log intensity, higher = more binding, comparable within an allelic series) | binding signal (SIX6 [4]): 9.07 upbm affinity estimate (log intensity, higher = more binding, comparable within an allelic series) | binding signal (SIX6 [5]): 8.79 upbm affinity estimate (log intensity, higher = more binding, comparable within an allelic series) | binding signal (SIX6 [6]): 8.89 upbm affinity estimate (log intensity, higher = more binding, comparable within an allelic series) | binding signal (SIX6 [7]): 8.88 upbm affinity estimate (log intensity, higher = more binding, comparable within an allelic series) | binding signal (SIX6 [8]): 8.98 upbm affinity estimate (log intensity, higher = more binding, comparable within an allelic series) | binding signal (SIX6 [9]): 9.06 upbm affinity estimate (log intensity, higher = more binding, comparable within an allelic series) | binding signal (SIX6 [10]): 8.87 upbm affinity estimate (log intensity, higher = more binding, comparable within an allelic series) | binding signal (SIX6 [11]): 9.03 upbm affinity estimate (log intensity, higher = more binding, comparable within an allelic series) | binding signal (SIX6 [12]): 8.86 upbm affinity estimate (log intensity, higher = more binding, comparable within an allelic series) | binding signal (SIX6 [13]): 8.9 upbm affinity estimate (log intensity, higher = more binding, comparable within an allelic series)
